In all, about 5,500 compounds went through this assay and about 2,000 (36%) were called active. Another 18% or so got no clear call; they are omitted. This is one part of the list. A number with no mark means an inactive call. No stated cut-off is given here; in the data, active means normalized growth mostly below about 0.91 (no sharp cut-off); inconclusive means no clear call, values can overlap the other calls; inactive means mostly above about 0.92.
Assay: chemical genetic growth profiling, strain panel (AID 1159580);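 further: tested at 20 µM; growth read once vehicle control cultures reached saturation at 30 °C; 1 = growth at the plate median or of vehicle wells; lower values mean less growth of the strain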
Details: S. cerevisiae deletion strains, growth OD
[1] = locus YHR030C, strain SLT2, hits give low values
[2] = locus YHR079C, strain IRE1, hits give low values
[3] = locus YJL095W, strain BCK1, hits give low values
[4] = locus YJR066W, strain TOR1, hits give low values
[5] = locus YLR113W, strain HOG1, hits give low values
[6] = locus YNL183C, strain NPR1, hits give low values
[7] = locus YOR231W, strain MKK1, hits give low values
[8] = locus YPL256C, strain CLN2, hits give low values

For `COc1cccc([C@]2(O)CCCC[C@H]2CN(C)C)c1`, the normalized growth (locus YAL021C, strain ccr4, hits give low values) was 0.964, the normalized growth (locus YAL026C, strain drs2, hits give low values) was 0.968 and the normalized growth (locus YAL030W, strain snc1, hits give low values) was 0.947. It also gave a normalized growth (locus YBL061C, strain skt5, hits give low values) of 0.968, a normalized growth (locus YBR009C, strain hhf1, hits give low values) of 0.965 and a normalized growth (locus YBR023C, strain chs3, hits give low values) of 0.977. The normalized growth (locus YBR171W, strain sec66, hits give low values) was 0.962, the normalized growth (locus YBR231C, strain swc5, hits give low values) was 0.99 and the normalized growth (locus YBR279W, strain paf1, hits give low values) was 0.975. For the same molecule, the normalized growth (locus YCL011C, strain gbp2, hits give low values) was 0.972, the normalized growth (locus YCL016C, strain dcc1, hits give low values) was 0.973 and the normalized growth (locus YCL061C, strain MRC1, hits give low values) was 0.987. It also gave a normalized growth (locus YCL069W, strain vba3, hits give low values) of 0.967, a normalized growth (locus YCR088W, strain abp1, hits give low values) of 0.973 and a normalized growth (locus YDL005C, strain med2, hits give low values) of 0.965. The normalized growth (locus YDL040C, strain nat1, hits give low values) was 0.978, the normalized growth (locus YDR001C, strain nth1, hits give low values) was 0.963 and the normalized growth (locus YDR069C, strain doa4, hits give low values) was 0.958. It also gave a normalized growth (locus YDR137W, strain rgp1, hits give low values) of 0.942, a normalized growth (locus YDR159W, strain sac3, hits give low values) of 0.932 and a normalized growth (locus YDR195W, strain ref2) of 0.956. The normalized growth (locus YDR297W, strain sur2, hits give low values) was 0.966, the normalized growth (locus YDR334W, strain swr1, hits give low values) was 0.928 and the normalized growth (locus YDR335W, strain msn5, hits give low values) was 0.958. It also gave a normalized growth (locus YDR392W, strain spt3, hits give low values) of 0.973, a normalized growth (locus YEL003W, strain gim4, hits give low values) of 0.971 and a normalized growth (locus YEL037C, strain rad23, hits give low values) of 0.982. The normalized growth (locus YEL061C, strain CIN8 (second series), hits give low values) was 0.968, the normalized growth (locus YER015W, strain faa2, hits give low values) was 0.973 and the normalized growth (locus YER016W, strain bim1, hits give low values) was 0.978. For the same molecule, the normalized growth (locus YER111C, strain swi4, hits give low values) was 0.974, the normalized growth (locus YER155C, strain BEM2 (second series), hits give low values) was 0.97 and the normalized growth (locus YFR010W, strain ubp6, hits give low values) was 0.955. For the same molecule, the normalized growth (locus YGL167C, strain pmr1, hits give low values) was 0.967, the normalized growth (locus YGL173C, strain kem1, hits give low values) was 0.952 and the normalized growth (locus YGL227W, strain vid30, hits give low values) was 0.963. It also gave a normalized growth (locus YGL240W, strain doc1, hits give low values) of 0.947, a normalized growth (locus YGL253W, strain hxk2, hits give low values) of 0.988 and a normalized growth (locus YHR013C, strain ard1, hits give low values) of 0.937. The normalized growth (locus YHR027C, strain rpn1, hits give low values) was 0.959, the normalized growth [1] was 0.969 and the normalized growth [2] was 0.963. For the same molecule, the normalized growth (locus YHR142W, strain chs7, hits give low values) was 0.951, the normalized growth (locus YJL092W, strain hpr5, hits give low values) was 0.982 and the normalized growth (locus YJL095W, strain BCK1 (second series), hits give low values) was 0.962. It also gave a normalized growth [3] of 1.01, a normalized growth (locus YJL115W, strain asf1, hits give low values) of 0.956 and a normalized growth (locus YJL129C, strain trk1, hits give low values) of 0.983. The normalized growth (locus YJL154C, strain vps35, hits give low values) was 0.959, the normalized growth (locus YJL164C, strain tpk1, hits give low values) was 0.981 and the normalized growth (locus YJL166W, strain qcr8, hits give low values) was 0.968. The normalized growth (locus YJL187C, strain SWE1, hits give low values) was 0.973, the normalized growth [4] was 0.935 and the normalized growth (locus YKL160W, strain elf1, hits give low values) was 0.981. For the same molecule, the normalized growth (locus YKR026C, strain gcn3, hits give low values) was 0.977, the normalized growth (locus YKR091W, strain srl3, hits give low values) was 0.98 and the normalized growth (locus YLL001W, strain dnm1, hits give low values) was 0.981. It also gave a normalized growth (locus YLL026W, hits give low values) of 0.949, a normalized growth (locus YLL041C, strain sdh2, hits give low values) of 0.971 and a normalized growth (locus YLR027C, strain aat2, hits give low values) of 0.944. It also gave a normalized growth [5] of 0.981, a normalized growth (locus YLR221C, strain rsa3, hits give low values) of 0.971 and a normalized growth (locus YLR258W, strain gsy2, hits give low values) of 0.971. It also gave a normalized growth (locus YLR262C, strain YPT6 (second series), hits give low values) of 0.962, a normalized growth (locus YLR320W, strain mms22, hits give low values) of 0.964 and a normalized growth (locus YLR342W, strain FKS1, hits give low values) of 0.99. For the same molecule, the normalized growth (locus YLR357W, strain rsc2, hits give low values) was 0.997, the normalized growth (locus YLR370C, strain arc18, hits give low values) was 0.974 and the normalized growth (locus YLR384C, strain iki3, hits give low values) was 0.974. For the same molecule, the normalized growth (locus YML120C, strain ndi1, hits give low values) was 0.979, the normalized growth (locus YMR058W, strain fet3, hits give low values) was 0.978 and the normalized growth (locus YMR125W, strain sto1, hits give low values) was 0.963. It also gave a normalized growth (locus YMR129W, hits give low values) of 0.987, a normalized growth (locus YMR205C, strain PFK2, hits give low values) of 0.961 and a normalized growth (locus YMR231W, strain pep5, hits give low values) of 0.967. For the same molecule, the normalized growth (locus YNL071W, strain lat1, hits give low values) was 0.98, the normalized growth [6] was 0.941 and the normalized growth (locus YNL209W, strain ssb2, hits give low values) was 0.966. The normalized growth (locus YNL248C, strain rpa49, hits give low values) was 0.989, the normalized growth (locus YNL322C, strain KRE1 (second series), hits give low values) was 0.97 and the normalized growth (locus YNR049C, strain mso1, hits give low values) was 0.969. For the same molecule, the normalized growth (locus YOR001W, strain rrp6, hits give low values) was 0.968, the normalized growth (locus YOR070C, strain gyp1, hits give low values) was 0.978 and the normalized growth (locus YOR080W, strain dia2, hits give low values) was 0.969. The normalized growth (locus YOR083W, strain WHI5, hits give low values) was 0.968, the normalized growth (locus YOR106W, strain vam3, hits give low values) was 0.969 and the normalized growth [7] was 0.96. The normalized growth (locus YOR265W, strain rbl2, hits give low values) was 0.978, the normalized growth (locus YOR270C, strain vph1, hits give low values) was 0.945 and the normalized growth (locus YOR290C, strain snf2, hits give low values) was 0.966. It also gave a normalized growth (locus YPL051W, strain arl3, hits give low values) of 0.987, a normalized growth (locus YPL078C, strain atp4, hits give low values) of 0.968 and a normalized growth (locus YPL106C, strain sse1, hits give low values) of 0.916. For the same molecule, the normalized growth (locus YPL240C, strain hsp82, hits give low values) was 0.974 and the normalized growth [8] was 0.978.
For `Cn1cncc1S(=O)(=O)/C(C#N)=C/c1ccccc1Sc1ccc(Cl)cc1`, the normalized growth (locus YAR019C, strain CDC15, hits give low values) was 0.987, the normalized growth (locus YBL105C, strain PKC1, hits give low values) was 0.973 and the normalized growth (locus YBR135W, strain CKS1, hits give low values) was 0.975. For the same molecule, the normalized growth (locus YBR136W, strain MEC1, hits give low values) was 0.972, the normalized growth (locus YBR160W, strain CDC28, hits give low values) was 0.983 and the normalized growth (locus YDL017W, strain CDC7, hits give low values) was 0.976. The normalized growth (locus YDL028C, strain MPS1, hits give low values) was 0.979, the normalized growth (locus YDL101C, strain DUN1, hits give low values) was 0.976 and the normalized growth (locus YDL108W, strain KIN28, hits give low values) was 0.979. The normalized growth (locus YDL132W, strain cdc53, hits give low values) was 0.97, the normalized growth (locus YDL214C, strain PRR2, hits give low values) was 0.771 and the normalized growth (locus YDR052C, strain DBF4, hits give low values) was 0.983. The normalized growth (locus YDR054C, strain cdc34, hits give low values) was 0.982, the normalized growth (locus YDR226W, strain ADK1, hits give low values) was 0.962 and the normalized growth (locus YDR477W, strain SNF1, hits give low values) was 0.773. It also gave a normalized growth (locus YER123W, strain YCK3, hits give low values) of 0.729, a normalized growth (locus YER133W, strain GLC7, hits give low values) of 0.786 and a normalized growth (locus YFL009W, strain cdc4, hits give low values) of 0.971. The normalized growth (locus YFL029C, strain CAK1, hits give low values) was 0.984, the normalized growth (locus YFR003C, strain YPI1, hits give low values) was 0.98 and the normalized growth (locus YFR019W, strain FAB1, hits give low values) was 0.75 (active). For the same molecule, the normalized growth (locus YFR028C, strain CDC14, hits give low values) was 0.969, the normalized growth (locus YGR040W, strain KSS1, hits give low values) was 0.752 and the normalized growth (locus YGR052W, strain FMP48, hits give low values) was 0.713. The normalized growth (locus YGR092W, strain DBF2, hits give low values) was 0.619, the normalized growth [1] was 0.368 (active) and the normalized growth [2] was 0.668. For the same molecule, the normalized growth (locus YHR082C, strain KSP1, hits give low values) was 0.6 (active), the normalized growth (locus YHR205W, strain SCH9, hits give low values) was 0.617 and the normalized growth (locus YIL147C, strain SLN1, hits give low values) was 0.973. It also gave a normalized growth [3] of 0.726, a normalized growth (locus YJL128C, strain PBS2, hits give low values) of 0.944 and a normalized growth (locus YJL157C, strain FAR1, hits give low values) of 0.723. The normalized growth (locus YJR016C, strain ILV3, hits give low values) was 0.982, the normalized growth (locus YJR066W, strain TOR1 (second series), hits give low values) was 0.771 and the normalized growth [4] was 0.678. It also gave a normalized growth (locus YKL048C, strain ELM1, hits give low values) of 0.845, a normalized growth (locus YKL067W, strain YNK1, hits give low values) of 0.854 and a normalized growth (locus YKL101W, strain HSL1, hits give low values) of 0.828. The normalized growth (locus YKL193C, strain SDS22, hits give low values) was 0.976, the normalized growth (locus YKL203C, strain TOR2, hits give low values) was 0.815 and the normalized growth [5] was 0.81 (active). For the same molecule, the normalized growth (locus YLR133W, strain CKI1, hits give low values) was 0.73 (active), the normalized growth (locus YLR403W, strain SFP1, hits give low values) was 0.619 (active) and the normalized growth (locus YML070W, strain DAK1, hits give low values) was 0.8. The normalized growth (locus YMR001C, strain CDC5, hits give low values) was 0.971, the normalized growth (locus YMR205C, strain PFK2 (second series), hits give low values) was 0.829 and the normalized growth (locus YMR277W, strain FCP1, hits give low values) was 0.973. It also gave a normalized growth (locus YNL006W, strain LST8, hits give low values) of 0.984, a normalized growth (locus YNL020C, strain ARK1, hits give low values) of 0.716 and a normalized growth (locus YNL161W, strain CBK1, hits give low values) of 0.978. The normalized growth [6] was 0.807, the normalized growth (locus YNL207W, strain RIO2, hits give low values) was 0.971 and the normalized growth (locus YNL222W, strain SSU72, hits give low values) was 0.98. For the same molecule, the normalized growth (locus YNL307C, strain MCK1 (second series), hits give low values) was 0.681, the normalized growth (locus YOL078W, strain AVO1, hits give low values) was 0.966 and the normalized growth (locus YOL136C, strain PFK27, hits give low values) was 0.674 (active). It also gave a normalized growth (locus YOR061W, strain CKA2, hits give low values) of 0.758, a normalized growth (locus YOR119C, strain RIO1, hits give low values) of 0.776 and a normalized growth [7] of 0.794. For the same molecule, the normalized growth (locus YOR329C, strain SCD5, hits give low values) was 0.978, the normalized growth (locus YPL031C, strain PHO85, hits give low values) was 0.743 and the normalized growth (locus YPL153C, strain RAD53, hits give low values) was 0.798. The normalized growth (locus YPL204W, strain HRR25, hits give low values) was 0.699, the normalized growth (locus YPL209C, strain IPL1, hits give low values) was 0.975 and the normalized growth [8] was 0.73 (active). For the same molecule, the normalized growth (locus YPR025C, strain CCL1, hits give low values) was 0.977, the normalized growth (locus YPR106W, strain ISR1, hits give low values) was 0.981 and the normalized growth (locus YPR111W, strain DBF20, hits give low values) was 0.962. For the same molecule, the normalized growth (strain NNK1, hits give low values) was 0.967 and the normalized growth (strain TSCII, hits give low values) was 0.974.
